TDP1 cell noCPT: qHTS for Inhibitors of human tyrosyl-DNA phosphodiesterase 1 (TDP1): qHTS in cells in absence of CPT. AID 686978, 2013. 420,000 compounds, 15% hits. DT40 Tdp1-/- hTDP1 cells, no CPT, ATP luminescence, 48 h. Potency, µM (series often up to 46.2 µM), without a hit: at the highest dose activity change, negative = growth inhibition, actives largely listed as inhibitors; note: potency is the fitted concentration of half-maximal effect; nearly all actives have a fitted effect of over 55% in size
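Seeded 400 DT40-hTDP1 cells/well (vehicle DMSO, no 20 nM CPT); pinned compounds; ≥48 hr at 37 °C; CellTiter-Glo luminescence as viability measure.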
HT1080NT lethal: kills 2HG-producing HT-1080-NT fibrosarcoma cells | HT-1080-NT fibrosarcoma viability, CellTiter-Glo ATP luminescence, 48 h | Potency, µM (doses to about 46.1 µM), inactives show at the highest dose activity, negative = less viability, usual class: cytotoxic | 360,000 compounds, 1.6% hits;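 note: NT is the 2HG producing partner of a matched IDH1 knockdown line; potency is the fitted concentration of half-maximal effect; 0% = DMSO-treated cells and -100% = media-only wells without cells; nearly all actives have a fitted effect of over 55% in size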
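A 48-hour cytotoxicity screen used HT-1080-NT cells plated 2 hours before compound delivery. ATP-based CellTiter-Glo luminescence measured viability, normalized to DMSO and no-cell controls.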
TDP1 cell CPT: DT40-hTDP1 cell growth loss with CPT; chicken DT40 Tdp1-/-;hTDP1 cells + 20 nM CPT, ATP luminescence, 48 h; Potency, µM (series often up to 46.2 µM), for the others: top-dose activity change, negative = growth inhibition, actives largely listed as inhibitors; 420,000 compounds, 12% hits; AID 686979; note: potency is the fitted concentration of half-maximal effect; nearly all actives have a fitted effect of over 55% in size
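Chicken DT40 Tdp1-/- cells complemented with human TDP1, 400 cells/well, exposed to compounds plus 20 nM camptothecin for at least 48 h at 37 C; viability read as ATP content by CellTiter-Glo luminescence.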
HT1080 IDH1KD tx: HT-1080 IDH1 knockdown cell toxicity (counter line); 360,000 compounds, 2% hits; Potency, µM (titrated, usually from 46.1 µM), for inactives: at the top dose activity, negative = toxicity, actives largely listed as cytotoxic; HT-1080 IDH1 knockdown viability, ATP luminescence, 48 h;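 note: potency is the fitted concentration of half-maximal effect; 0% = DMSO wells and -100% = cell-free medium wells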
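Viability of IDH1-knockdown HT-1080 fibrosarcoma cells was assessed by CellTiter-Glo after 48 h at 37 °C with titrated compound; concentration-effect curves were classified by fit quality and response size.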
uPA generation: blocks generation of uPA at the cell surface | cell surface uPA generation assay, qHTS | Potency, µM (titrated, usually from 38.3 µM), for the others: at the highest dose activity change, negative = inhibition, most hits filed as inhibitors | 330,000 compounds, 0.31% hits | AID 540303; active = well fitted inhibition curve with a large enough effect; inconclusive = small, poorly fitted or top-dose-only effect; inactive = no such curve, though single readings can be large or run the other way; tested in mouse RAW 264.7 cells; note: potency is the fitted concentration of half-maximal effect; nearly all actives have a fitted effect of over 55% in size
IL1B secr inh: blocks inflammasome-driven IL-1 beta release; activity change, % at 57.5 µM; 360,000 compounds, 4.7% hits; AID 743279; THP-1 LPS/ATP IL-1B secretion, AlphaLISA, 16 h; active compounds read low; in the data active = activity change below about -50%; inconclusive = mostly about -30% to -49%
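Secreted IL-1B measured by AlphaLISA bead assay after 16 h compound exposure of THP-1 cells; compounds (final up to 57.5 uM) added 1 h before LPS (250 ng/mL) and ATP (1.25 mM) stimulation; lower signal means less secretion.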
* hit, by the source's call; ? = inconclusive; / = not tested or not shown; ! = a repeat was not active; [ ] = dose if it differs, or a comment. Only some compounds are listed: those with a hit (about 19% of all), similar ones and a draw of the others. Unless noted, calls come from the whole dose curve; as a rule, active = well fitted curve in the direction sought with a large enough effect; inconclusive = small, poorly fitted or top-dose-only effect, or another doubt; inactive = no such curve, though single readings can be large; an effect the other way counts as inactive or inconclusive. Unless noted, % is set by controls: 0 for no effect and ±100 for the full control effect.

SMILES	TDP1 cell noCPT	HT1080NT lethal	TDP1 cell CPT	HT1080 IDH1KD tx	uPA generation	IL1B secr inh
COc1ccc(CNC(=O)Cn2ccc3cc(S(=O)(=O)N4CCCC4)ccc32)c(OC)c1	?	/	-29%	/	/	/
CCOc1ccc(-n2ccnc2SCC(=O)Nc2ccc(OC)cc2OC)cc1	?	/	6%	/	/	/
CCCC(c1nnnn1CC(=O)OCC)N(Cc1cc2ccc(C)cc2[nH]c1=O)C1CCCC1 (stereo not drawn)	?	-2%	-17%	?	-6%	0
Cc1cccc(-c2noc(CNC(=O)c3ccccc3Br)n2)c1	?	/	-17%	/	/	/
COc1ccc(Cn2ccnc2)cc1Br	-15%	5%	-1%	-1%	-10%	-6
O=C(NCCO)c1cccc(-c2cnc3cccnn23)c1	?	20%	?	23%	/	-16
COc1ccc(C(=O)c2sc3nc(-c4ccc(F)cc4)ccc3c2N)cc1	-13%	/	-23%	/	/	/
COc1cc(C(C(=O)Nc2c(C)cccc2C)N(C)C(=O)c2ccc(-n3cnnn3)cc2)ccc1O (stereo not drawn)	-8%	2%	?	-3%	2%	-21
COCCNC(=O)C1CCCN(Cc2ccc(-c3ccccc3)cc2)CC1 (stereo not drawn)	-15%	?	?	13%	/	-11
CCC(=O)c1ccc(OCc2ccccc2)c(OC)c1	?	5%	14%	6%	-7%	-3
FC(F)(F)c1cccc(N2CCCCC2)c1	-4%	13%	-19%	10%	/	48
CCOC(=O)c1c(NC(=O)CSc2cccc[n+]2[O-])sc(C(=O)Nc2ccccc2)c1C	18µM*	-13%	?	-4%	0%	?
O=S1(=O)CC(O)C(N=Nc2c(O)n(Cc3ccccc3)c3ccccc23)C1 (stereo not drawn)	12µM*	-6%	16µM*	-16%	3%	-2
COc1ccc(NC(=O)c2ccc(Cl)nc2)cc1S(=O)(=O)N1CCOCC1	23µM*	-3%	16µM*	-22%	?	36
COC(=O)[C@@H](Cc1c[nH]c2ccccc12)NC(=O)c1cc(=O)[nH]c2ccccc12	1%	4%	15%	7%	-1%	-99*
COC(=O)[C@@]12C[C@@H](CC(=O)N3CCN(C(=O)C4CC4)CC3)C(=O)N(Cc3ccccc3)C1=CCC(C)(C)C2	?	19%	?	0%	/	-5
CON=C1C[C@]2(C[C@@H]3C[C@@H](C/C=C(\C)C[C@@H](C)/C=C/C=C4\CO[C@@H]5[C@H](O)C(C)=C[C@@H](C(=O)O3)[C@]45O)O2)O[C@H](/C(C)=C/C(C)C)[C@H]1C	21µM*!	/	4.2µM*!	/	/	/
Cc1noc(C)c1CSc1nc2ccccc2nc1NS(=O)(=O)c1ccc(Cl)cc1	12µM*	?	15µM*	?	-17%	32
Cc1ccc(S(=O)(=O)/C=C\C#N)cc1	0.67µM*	/	0.6µM*	/	/	/
Cc1cc(C(=O)NC2CCCCCCC2)ccc1[N+](=O)[O-]	?	-4%	?	-2%	-7%	-17
COc1cccc(NC(=O)Nc2cc(Cl)ccc2C)c1	?	-11%	?	-5%	2%	-76*
COc1ccc(/C=C2\SC(=Nc3ccccc3OC)NC2=O)cc1	?	?	23µM*	?	-26%	?
CCCCCCCCCCCCCCCCCCN(CCCCCCCCCCCCCCCCCC)c1ccc(/C=C/c2ccnc3ccccc23)cc1	-4%	/	-9%	/	/	/
CCCCN(C)CCCNC(=O)Cn1ncc2c3ccccc3n(Cc3cc(C)ccc3C)c2c1=O	2.9µM*	/	2.6µM*	/	/	/
Cc1cc(-c2csc(NC(=O)c3cc4ccccc4o3)n2)c(C)n1C	?	8%	?	-3%	/	-7
SMILES	TDP1 cell noCPT	HT1080NT lethal	TDP1 cell CPT	HT1080 IDH1KD tx	uPA generation	IL1B secr inh
COc1cccc(CNC(=O)c2ccc3c(c2)nc2n3CCC(C)C2)c1 (stereo not drawn)	-21%	/	-12%	/	/	/
O=C(Nc1ccccc1N1CCN(c2ccccc2)CC1)c1ccccc1F	3.7µM*	6%	?	-1%	-1%	37
O=C(Nc1ccc(Cl)cc1)c1ccc(-n2cccn2)c([N+](=O)[O-])c1	15µM*	?	23µM*	-28%	/	-21
Cc1ccc2nc(-c3ccccn3)c(Nc3ccc(F)cc3)n2c1	2.3µM*	/	2.1µM*	/	/	/
COc1ccccc1N1CCN(S(=O)(=O)c2c(C)sc3ncn(CC(=O)Nc4ccc(C(F)(F)F)cc4)c(=O)c23)CC1	?	/	16µM*	/	/	/
Cc1occc1C(=O)Nc1ccc(OCc2ccccc2)cc1	16µM*	?	-14%	?	5%	31
CCOC(=O)c1ccc2c(c1)N(Cc1cc(C)ccc1C)C(=O)c1ccccc1S2(=O)=O	16µM*	/	?	/	/	/
O=C(Cn1ncc2c3ccccc3n(Cc3ccccc3F)c2c1=O)NCCc1ccc(Cl)cc1	-24%	/	?	/	/	/
O=[N+]([O-])c1cccc(-c2csc(N/N=C/c3cccc(O)c3)n2)c1	21µM*	?	?	18µM*	-6%	-168*
Cc1cccnc1C(NC(=O)C1CCN(Cc2ccc(Cl)cc2)CC1)c1ccc(F)cc1 (stereo not drawn)	21µM*	?	26µM*	?	/	?
CC1(C(=O)NCc2cccc3ccccc23)CCN1Cc1cccc2c1OCO2 (stereo not drawn)	15µM*	?	23µM*	?	/	?
COc1ccc(-c2cc3nc(-c4ccccc4)cc(N4CCC5(CC4)OCCO5)n3n2)cc1	?	-10%	26µM*	3%	16%	-6
O=C(NCCNCc1cccc(Cl)c1)c1ccco1	-6%	16%	8%	16%	4%	9
O=C1NC[C@H](Cc2ccc(O)cc2)N(C[C@@H]2CCCN2C[C@H](Cc2ccccc2)N2C[C@H](Cc3ccccc3)N(CC3CCCCCC3)C(=O)C2=O)C1=O	?	?	?	?	/	-17
COCCNC(=S)N/N=C/c1ccccc1C(=O)O	-27%	17%	-14%	1%	2%	12
CCC1CCCCN1C(=O)c1ccc([N+](=O)[O-])o1 (stereo not drawn)	-20%	-20%	?	-3%	-5%	-20
Fc1ccc(F)c(Nc2c3c(nc4ccc(Cl)cc24)CCC3)c1	?	/	16µM*	/	/	/
CCN(CC)CCN1C(=O)c2cccc3cc(N)cc(c23)C1=O	7.3µM*	33µM*	12µM*	33µM*	-6%	-78*
CCCN1C(=O)CN(C2CCCCC2)C(=O)C1c1ccc(OC)c(OC)c1 (stereo not drawn)	-15%	/	-19%	/	/	/
COc1cc(OC)c(NC(=O)C2=C(C)C(=O)OC23CCN(C(C)=O)CC3)cc1Cl	6%	/	11%	/	/	/

Assay outcomes (PubChem)
